Data as given in PubChem BioAssay (NCATS).
Records with an inconclusive call do not appear. Entries that show only a call come without a potency. Calls of active or inactive are those of the source. Calls come from the whole dose curve; as a rule, active = well fitted inhibition curve with a large enough effect; inconclusive = small, poorly fitted or top-dose-only effect; inactive = flat fitted curve, though single readings scatter.

What follows are compounds tested against Calcium and integrin-binding protein 1 (Homo sapiens) (UniProt Q99828) (assay: Primary qHTS for Identification of Calcium Integrin Binding Protein 1 (CIB1) Competitor (AID 1508620;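 note: GST tagged CIB1 binding a fluorescein labelled alphaIIb integrin peptide tracer; top concentration of the series differs between compounds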)). Conditions: CIB1-GST / FITC-alphaIIb peptide fluorescence polarization; series mostly up to 114 µM.
Chain of Calcium and integrin-binding protein 1 (Homo sapiens) (Q99828 whole entry, looked up): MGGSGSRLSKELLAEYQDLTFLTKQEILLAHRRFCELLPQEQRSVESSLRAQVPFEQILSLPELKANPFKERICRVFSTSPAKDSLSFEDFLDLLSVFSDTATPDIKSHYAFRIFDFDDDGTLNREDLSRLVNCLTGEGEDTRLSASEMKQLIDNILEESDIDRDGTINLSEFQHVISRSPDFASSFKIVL
In short: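 Fluorescence polarization competition: CIB1-GST (1 uM final) preincubated with compound 15 min at room temperature, then FITC-labeled alphaIIb peptide (100 nM final) added for another 15 min. Polarization read at Ex 480/Em 540.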

| Structure (SMILES) | Potency |
| --- | --- |
| C=C1CC[C@H]2C(=C)CC[C@H]3C(=C)C(=O)O[C@@H]3[C@@H]12 | inactive |
| CC(C)(Cc1ccccc1)NCC(O)c1ccc(O)c(NS(C)(=O)=O)c1 (centres undefined) | inactive |
| Cn1cc(C2=C(c3coc4ccccc34)C(=O)NC2=O)c2cc(Br)ccc21 | inactive |
| CNc1cccc(CCOc2ccc3c(c2)CN(CC(F)(F)F)C(=O)[C@H](CC(=O)O)C3)n1 | inactive |
| O=c1[nH]c2ccccc2n1CCN1CCN(c2cccc(C(F)(F)F)c2)CC1 | inactive |
| CC1OC(=O)C[C@@H]2C(C(=O)O)=CO[C@@H](O[C@H]3O[C@H](CO)[C@@H](O)[C@H](O)[C@H]3O)[C@H]12 (some centres undefined) | inactive |
| COc1cc(C(C)C)c(Oc2cnc(N)nc2N)cc1I | inactive |
| CC1CC(=O)C2=C(C1)C1OC1C1(O)C2C(=O)c2cccc(O)c2C1O (centres undefined) | inactive |
| COC(=O)c1ccnc(-c2cc(C(=O)Nc3ccc(C4(N)CC4)cc3)ccn2)c1 | inactive |
| C/C=C/C=C/C(=O)O[C@@H]1C=C2COC(=O)[C@]2(O)[C@@]2(C)CCCC(C)(C)[C@H]12 | inactive |
| COc1cc2ncnc(Oc3ccc(CC(=O)Nc4cnn(C(C)C)c4)cc3)c2cc1OC | inactive |
| CC12CCC(OC3OC(CO)C(O)C(O)C3OC3OC(CO)C(O)C(O)C3O)CC1CCC1C2CCC2(C)/C(=C3/COC(=O)C3)CCC12O (centres undefined) | inactive |
| O=C(NCCN1CCC(n2c(=O)[nH]c3ccccc32)CC1)c1ccc2ccccc2c1 | inactive |
| CC(=O)O[C@H]1CC(C)(C)CC2[C@]13CO[C@@]21CCC2[C@@]4(C)CC[C@H](O[C@@H]5OC[C@H](O[C@@H]6O[C@H](CO)[C@@H](O)[C@H](O)[C@H]6O[C@@H]6OC[C@@H](O)[C@H](O)[C@H]6O)[C@H](O)[C@H]5O[C@@H]5O[C@H](CO)[C@@H](O)[C@H](O)[C@H]5O)[C@@](C)(CO)C4CC[C@@]2(C)[C@]1(C)C[C@H]3O (some centres undefined) | inactive |
| O=C(NCc1nc2ccccc2c(=O)n1-c1ccc(F)cc1)Nc1ccc(Cl)c(C(F)(F)F)c1 | inactive |
| COc1ccc(S(=O)(=O)Nc2cc(Cl)cc(Cl)c2OC)cc1N1CCNCC1 | inactive |
| C/C(=C\CO[C@@H]1O[C@H](CO[C@H]2OC[C@](O)(CO)[C@H]2O)[C@@H](O)[C@H](O)[C@H]1O)C(C)(C)O | inactive |

| Structure (SMILES) | Potency |
| --- | --- |
| COc1cc(C(N)=O)nc(-c2ccccn2)c1O | inactive |
| Cn1c(SCC(=O)N2CCC[C@H]2C(=O)Nc2ccccc2-c2ccccc2)nc2ccccc21 | inactive |
| O=C(Nc1ccc(CN2CCOCC2)cc1)c1ccc(-c2cccc(Cl)c2)o1 | inactive |
| CC[C@@H]1C[C@]1(NC(=O)[C@@H]1C[C@@H]2CN1C(=O)[C@H](C(C)(C)C)NC(=O)OCC(C)(C)CCCCc1cccc3c1CN(C3)C(=O)O2)C(=O)NS(=O)(=O)C1CC1 | inactive |
| CC(=O)O[C@H]1CC2C(COC(=O)CC(C)C)=CO[C@@H](OC(=O)CC(C)C)C2[C@]12CO2 (some centres undefined) | inactive |
| Nc1ncnc2c1c(-c1ccc(Oc3ccccc3)cc1)nn2[C@@H]1CCCNC1 | inactive |
| O=C(CN1C2=NCCN2c2ccccc21)c1ccc(-c2ccccc2)cc1 | inactive |
| C[C@@H]1O[C@@H](O[C@H]2[C@@H]3C=CO[C@@H](O[C@@H]4O[C@H](CO)[C@@H](O)[C@H](O)[C@H]4O)[C@@H]3[C@@]3(CO)O[C@@H]23)[C@H](O)[C@H](OC(=O)/C=C/c2ccccc2)[C@H]1O | inactive |
| COC(=O)CC[C@@H](C)C1CCC2C3CCC4C[C@H](OC(C)=O)CCC4(C)C3C[C@H](O)C21C (some centres undefined) | inactive |
| COc1cc2ncnc(Nc3ccc(O)c(Br)c3)c2cc1OC | inactive |
| CN(C)S(=O)(=O)c1ccc(NC(=S)N2CCC(C(O)(c3ccccc3)c3ccccc3)CC2)cc1 | inactive |
| CN1CCN(C(=O)CN[C@@H]2C[C@H]2c2ccc(OCc3ccccc3)cc2)CC1 | inactive |
| O=C(NCC1(c2nc(-c3ccccc3)cs2)CCOCC1)c1cccc(-c2noc(C(F)(F)F)n2)c1 | inactive |
| Cc1sc2c(c1C)C(c1ccc(Cl)cc1)=N[C@H](CC(=O)NCCCCNC(=O)COc1cccc3c1C(=O)N([C@H]1CCC(=O)NC1=O)C3=O)c1nnc(C)n1-2 | inactive |
| O=C1COc2nccc(-c3ccccc3F)c2CN1Cc1cc(C(F)(F)F)cc(C(F)(F)F)c1 | inactive |
| C=C1C(=O)OC2C3=C(C)C(=O)CC3C(C)CC(O)C12 (centres undefined) | inactive |
| Nc1nc(Nc2ccc3c(c2)CCC(N2CCCC2)CC3)nn1-c1cc2c(nn1)-c1ccccc1CCC2 (centres undefined) | inactive |
